From PubChem BioAssay (NCATS)
Inconclusive results are not listed. The source made the active and inactive calls. Calls come from the whole dose curve; as a rule, active = well fitted inhibition curve with a large enough effect; inconclusive = small, poorly fitted or top-dose-only effect; inactive = flat fitted curve, though single readings scatter.

Key:
Assay in all cases: qHTS profiling for inhibitors of Plasmodium falciparum proliferation (AID 504749); note: nearly all actives have a fitted effect of over 60% in size
Settings in all cases: P. falciparum in erythrocytes, SYBR Green DNA, 72 h; series mostly up to 28.7 µM
CP250 = system: CP250
Summary of the method: (§1)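 SYBR Green fluorescence of parasite DNA, read after lysis and overnight dark incubation, measured growth over 72 h in erythrocyte culture at 0.3% parasitemia and 2.5% hematocrit. Data normalised to DMSO and 0.29 uM artemisinin, with plate-drift correction.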

CP252 = system: CP252
Summary of the method: as §1

CP256 = system: CP256
Summary of the method: as §1

CP260 = system: CP260
Summary of the method: as §1

CP262 = system: CP262
Summary of the method: as §1

CP265 = system: CP265
Summary of the method: as §1

CP266 = system: CP266
Summary of the method: as §1

CP268 = system: CP268
Summary of the method: as §1

CP269 = system: CP269
Summary of the method: as §1

CP286 = system: CP286
Summary of the method: as §1

CP291 = system: CP291
Summary of the method: as §1

CP297 = system: CP297
Summary of the method: as §1

CP305 = system: CP305
Summary of the method: as §1

CP315 = system: CP315
Summary of the method: as §1

CP325 = system: CP325
Summary of the method: as §1

CP329 = system: CP329
Summary of the method: as §1

CP335 = system: CP335
Summary of the method: as §1

DFO2036 = system: DFO2036
Summary of the method: as §1

DIV17 = system: DIV17
Summary of the method: as §1

DIV14 = system: DIV14
Summary of the method: as §1

Measured: Potency
Potency is the fitted concentration of half-maximal effect.

NC(N)=O
not listed: DIV14
inactive: all other assays above

OC1OC[C@@H](O)[C@H](O)[C@@H]1O (stereo partly specified)
not listed: CP335
inactive: all other assays above

COC(=O)[C@@H](N)CS
not listed: CP335
inactive: all other assays above

Nc1ccc(N=Nc2ccccc2)c(N)n1
not listed: CP335
inactive: all other assays above

O=P(O)(O)OC[C@H]1O[C@](O)(COP(=O)(O)O)[C@@H](O)[C@@H]1O
not listed: CP297
inactive: all other assays above

CC(C)CCCC(C)NC(C)C (stereo unspecified)
not listed: CP297
inactive: all other assays above

CNC(=O)c1c(I)c(C(=O)NCC(=O)Nc2c(I)c(C(=O)O)c(I)c(C(=O)NCCO)c2I)c(I)c(N(C)C(C)=O)c1I
not listed: CP315
inactive: all other assays above

CCCc1nc(C(C)(C)O)c(C(=O)OCc2oc(=O)oc2C)n1Cc1ccc(-c2ccccc2-c2nn[nH]n2)cc1
not listed: CP335 | DIV17
inactive: all other assays above

COC(=O)CCC[N+](C)(C)C
not listed: DIV14
inactive: all other assays above

COc1ccc2nc(NC(=O)Nc3ccccc3)sc2c1
active: DIV17 4.78 µM
not listed: CP269 | CP291 | CP329 | DIV14
inactive: all other assays above

CC1=C(/C=C/C(C)=C/C=C/C(C)=C/C(=O)Oc2c(C)c(C)c3c(c2C)CC[C@@](C)(CCC[C@H](C)CCC[C@H](C)CCCC(C)C)O3)C(C)(C)CCC1
not listed: CP266
inactive: all other assays above

S=C=Nc1ccc(N=C=S)cc1
not listed: CP266
inactive: all other assays above

CC(O)CN(C)C (stereo unspecified)
not listed: CP266 | CP329
inactive: all other assays above

O=C(O)CC/C=C\CC[C@@H]1[C@@H](N2CCCCC2)[C@@H](O)C[C@@H]1OCc1ccc(-c2ccccc2)cc1
not listed: CP266 | DIV17
inactive: all other assays above

C=C1C(CCl)(CCl)C2(Cl)C(Cl)C(Cl)C1(Cl)C2(Cl)Cl (stereo unspecified)
active: CP250 1.12 µM | CP252 3.16 µM | CP256 3.55 µM | CP260 3.55 µM | CP262 4.78 µM | CP265 3.55 µM | CP268 4.26 µM | CP269 4.26 µM | CP286 3.55 µM | CP291 4.26 µM | CP297 3.79 µM | CP305 3.79 µM | CP325 3.79 µM | CP329 6.75 µM | CP335 3.01 µM | DFO2036 2 µM | DIV14 1.69 µM | DIV17 1.9 µM

Cc1cccc(C)c1NC(=O)C1CCCCN1C (stereo unspecified)
not listed: CP266 | CP297
inactive: all other assays above

CN(C)C=Nc1c(I)cc(I)c(CCC(=O)O)c1I
not listed: CP268 | CP297
inactive: all other assays above

Cc1cccc(C)c1NC(=O)NC1=CCCN1C
not listed: CP266
inactive: all other assays above

O=C(O)CCCC/C=C(\c1ccccc1)c1cccnc1
not listed: CP266 | CP297
inactive: all other assays above

COc1ccc2c(c1)OC(C)(C)C(c1ccccc1)C2c1ccc(OCCN2CCCC2)cc1 (stereo unspecified)
active: CP250 4.47 µM | CP252 3.98 µM | CP256 4.47 µM | CP260 3.98 µM | CP262 4.78 µM | CP265 3.98 µM | CP266 15.1 µM | CP269 5.36 µM | CP286 3.16 µM | CP291 6.01 µM | CP297 15.1 µM | CP305 13.5 µM | CP325 6.75 µM | CP335 3.79 µM | DFO2036 4.47 µM | DIV14 6.75 µM | DIV17 7.57 µM

CO[C@H]1C[C@@H]2CC[C@@H](C)[C@@](O)(O2)C(=O)C(=O)N2CCCC[C@H]2C(=O)O[C@H]([C@H](C)C[C@@H]2CC[C@@H](OC(=O)C(C)(CO)CO)[C@H](OC)C2)CC(=O)[C@H](C)/C=C(\C)[C@@H](O)[C@@H](OC)C(=O)[C@H](C)C[C@H](C)/C=C/C=C/C=C/1C
not listed: CP266
inactive: all other assays above

CSc1nc2cc(Oc3cccc(Cl)c3Cl)c(Cl)cc2[nH]1
active: CP250 2.24 µM | CP252 3.16 µM | CP256 1.78 µM | CP260 7.94 µM | CP265 2 µM | CP269 12 µM | CP286 10 µM | CP291 8.49 µM | CP297 12 µM | CP305 13.5 µM | CP325 13.5 µM | CP329 13.5 µM | DFO2036 8.91 µM | DIV14 9.53 µM
inactive: CP262

OCCCNc1ccccc1
not listed: CP266
inactive: all other assays above

Oc1ccc(Cl)c2c1CCC2
not listed: CP266 | CP297 | CP335 | DIV17
inactive: all other assays above

CCCCO
not listed: CP266
inactive: all other assays above

CCCCCCOC(=O)c1cccnc1
not listed: CP266
inactive: all other assays above

NCCO/C=C/[C@H](N)C(=O)O
not listed: CP266 | CP325
inactive: all other assays above

Cc1ccc(S(=O)(=O)O)cc1C
not listed: CP266 | CP335
inactive: all other assays above
